Results as given in PubChem BioAssay (NCI).
Compounds without any hit were thinned out: in the full panel of roughly 83,000, 20% have a hit.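 Method: cells in 96-well plates; compound added at one concentration; 48 h incubation; percent growth measured; values under 10 scored active.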 Values without a mark were called inactive. Calls of active or inactive are those of the source.

What was measured:
Assay in all cases: NCI-60 one-dose screen, 48 h (100 = growth as untreated, 0 = no growth, -100 = all killed)
Conditions in all cases: 10 µM unless noted
NCI-H23 lung = tested on: NCI-H23 lung
NCI-H226 lung = tested on: NCI-H226 lung
NCI-H322M lung = tested on: NCI-H322M lung
HOP-62 NSCLC = tested on: HOP-62 NSCLC
NCI-H460 lung = tested on: NCI-H460 lung
HOP-92 NSCLC = tested on: HOP-92 NSCLC
NCI-H522 lung = tested on: NCI-H522 lung
A549/ATCC NSCLC = tested on: A549/ATCC NSCLC
786-0 renal = tested on: 786-0 renal
COLO 205 colon = tested on: COLO 205 colon

SMILES	growth (NCI-H23 lung)	growth (NCI-H226 lung)	growth (NCI-H322M lung)	growth (HOP-62 NSCLC)	growth (NCI-H460 lung)	growth (HOP-92 NSCLC)	growth (NCI-H522 lung)	growth (A549/ATCC NSCLC)	growth (786-0 renal)	growth (COLO 205 colon)
Brc1ccc(-c2nn(-c3ccccc3)cc2-c2nn[nH]n2)s1	92.7%	85.7%	96%	82.7%	102%	62.4%	84.1%	93.9%	88.1%	120%
COc1cc(/C=C/c2cc(/C=C/c3ccc(O)c(OC)c3)n(C(=O)Nc3ccc(C)cc3C)n2)ccc1O	-26.1% (active)	-3.7% (active)	8.13% (active)	-35.7% (active)	1.87% (active)	-27% (active)	6.31% (active)	-3.98% (active)	-59.1% (active)	-65.6% (active)
Cc1ccc(-c2nnc(SCc3nc(N)nc(Nc4ccccc4F)n3)n2-c2ccccc2)cc1	101%	80.4%	93.5%	94.6%	95.8%	67.3%	81.5%	88.7%	95.7%	101%
COc1cccc(-c2nn(-c3ccccc3)cc2-c2ccnc(-c3cccnc3)c2)c1	86.5%	95%	109%	97.4%	92%	95%	86.9%	96.4%	98.1%	94.3%
Nc1nc(Nc2ccc([N+](=O)[O-])cc2O)nc(C(Cl)(Cl)Cl)n1	80.1%	90.2%	96.9%	80%	90.2%	49.4%	10.9%	82.4%	97.1%	107%
Cc1ccc(C2(C)NC(=O)N(CC(=O)Nc3cccc(C)c3)C2=O)cc1 (stereo not given)	96.5%	84.5%	102%	102%	97.8%	63.8%	77.2%	101%	104%	116%
COc1ccc(S(=O)(=O)NC2c3ccccc3CC2O)cc1OC (stereo not given)	103%	102%	109%	102%	109%	109%	99%	102%	104%	119%
C#C[C@]1(O)CC[C@H]2[C@@H]3CC=C4c5sc(-c6ccccc6)nc5CC[C@]4(C)[C@H]3CC[C@@]21C	84.1%	99.6%	86.7%	99.5%	75.5%	77%	77.9%	101%	42.9%	116%
CN(CCNc1ccc(C(=N)N)cc1)c1ccc(C(=N)N)cc1	81.3%	52.7%	71%	112%	47.9%	62.7%	87.6%	41.9%	102%	135%
COc1ccc(Cn2cc3c(c2)-c2oncc2CC3)cc1	79.8%	86.9%	89.6%	58.8%	39.9%	70.1%	71%	52.1%	72.5%	68.4%
O=C(Nc1cccc(Cn2c(=O)[nH]c3ccc(Oc4ncccn4)cc3c2=O)c1)c1cccc(Cl)c1	48.6%	68.6%	75.5%	79.3%	57.7%	75.4%	61.5%	55.5%	65.8%	71.9%
CCN1C(=O)N(CC)C2C1NN=c1s/c(=C3\C(=O)N(C)c4ccccc43)c(=O)n12 (stereo not given)	37%	96.7%	48.4%	29.8%	6.21% (active)	56.8%	21.7%	35.1%	36.9%	8.01% (active)
COC12C=C/C(=C(/C(=O)OCc3ccccn3)C(=O)CCCCCCCCC3(OC)C=C/C(=C(/C(=O)OCc4ccccn4)C(=O)CCCCCCCC1)O3)O2	-37.4% (active)	-69.4% (active)	-60% (active)	20%	-15.5% (active)	-59% (active)	-12.9% (active)	9.81% (active)	-72.5% (active)	-15.6% (active)
COc1ccc(/C=C/C(=O)c2ccc(-n3cc(CN4CCN(c5cc6c(cc5F)c(=O)c(C(=O)O)cn6C5CC5)CC4)nn3)cc2)cc1	78.7%	67.3%	72.8%	75.6%	77.9%	66.6%	67.6%	66.1%	71.9%	98.2%
Cc1cc(C)n(C(=O)CSc2nc3sc4c(c3c(=O)n2-c2ccccc2)CCCCC4)n1	91.6%	98.1%	99.1%	96.3%	103%	95.1%	85.8%	97.6%	108%	115%
CCOC(=O)c1cc(C(=O)c2cc(OC)cc(OC)c2)n2ccccc12	67.3%	73.5%	86.3%	30%	15%	64.3%	40.9%	35.7%	36.4%	13.5%
O=c1c2cccc3c(N4CCOCC4)ccc(c32)c2nc3ccccc3n12	76.9%	91%	89.1%	86.4%	88.4%	59.2%	80.5%	92.7%	97.5%	87.6%
COc1ccc(C(=O)C2OC3=C(C(=O)CC(C)(C)C3)C2c2cccc(Oc3ccccc3)c2)cc1 (stereo not given)	97%	86.9%	95.1%	97%	96.9%	76.4%	76.3%	85.7%	93%	110%
Cc1nc2ccccc2c(/C=C/c2ccc(Br)cc2)c1C(=O)/C=C/c1ccccc1	8.31% (active)	25.1%	35.3%	-35.1% (active)	-56.4% (active)	53.1%	-34.9% (active)	14.8%	2.23% (active)	-29.5% (active)
O=C(Nc1cccc(Cl)c1)Oc1c(Cl)c(Cl)c(Cl)c(Cl)c1Cl	88.1%	83.8%	109%	81.7%	101%	58.7%	83.9%	96.8%	97.9%	101%
Cc1cc(N2CCOCC2)nc(N(CCCNc2ccnc3cc(Cl)ccc23)Cc2ccc3c(c2)OCO3)n1	13.5%	13.8%	21.4%	-17.6% (active)	-11.5% (active)	-25.8% (active)	-66.4% (active)	2.51% (active)	-79% (active)	-58.5% (active)
C#CCOc1ccc(C2=NN(CCCC)C3N=C(Cl)c4ncn(CCCC)c4N23)cc1OCC#C (stereo not given)	86.9%	90.5%	88.8%	90.4%	88.6%	73.6%	74.7%	80.3%	102%	103%
C/C=C(/C)C(=O)O[C@@H]1CC(C)(C)CC2C34OC(=O)[C@@]21CC[C@@]3(C)[C@]1(C)CCC2C(C)(C)C(=O)CC[C@]2(C)C1C[C@@H]4O (stereo not given in full)	73.5%	58.6%	70.2%	74.3%	42.4%	2.1% (active)	72.1%	63.1%	74.7%	56.1%
CCN(CC)CCCNC(=O)c1c2c(n3ccccc13)C(=O)c1ncccc1C2=O	-38.7% (active)	-34.9% (active)	-49% (active)	-69% (active)	-44.4% (active)	-47.1% (active)	-79% (active)	-65.3% (active)	3.22% (active)	-95.6% (active)
COc1ccc(N/N=C/c2ccc3c(c2)Sc2ccccc2N3C)cc1	76.8%	-68.4% (active)	77.1%	66.9%	28.9%	67.5%	46.9%	57.2%	88.4%	102%
